Assay results: PubChem BioAssay AID1508600 (Functional Genomics Laboratory (NCATS/FGL), 2020)
Screen size: about 53,000 sequences; about 3,700 (7%) were called active. This is one part of a sample in which actives are shown more often than they occur. A number with no mark means an inactive call.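 Rule for the calls: active = gene knockdowns whose robust z-score for IL-1 alpha signal is at least 2 or at most -2, so actives lie on both sides; inactive = the rest.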

Assay: Components of the Cytosolic LPS Sensing Pathway: Gene Identification via Genome-wide siRNA Screen;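 note: robust z of the log signal after scaling to non-targeting control siRNA wells of the plate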
Details: RAW264.7 macrophages, IL-1a HTRF, actives lie on both sides, screened at 100 nM (by protocol), cells primed 5 h with Pam3CSK4 first
In short: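 Three distinct siRNAs per gene were tested singly at 100 nM in RAW264.7 macrophages. Following Pam3CSK4 priming and 24 hour LipidA transfection, IL-1a secretion was read by HTRF.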

| Sequence | z-score |
| --- | --- |
| GCUACUCUUAUUCUACUUCTT against Slc29a3 | 0.145 |
| GCUACUGACCAUUCUAACUTT against Tmem198b | 0.264 |
| GAUUGGAACUUGUGGAUCUTT against Defb8 | 0.424 |
| GGUCAUGGAUGUGCACGAUTT against Krt14 | -2.21 (active) |
| GCUCGAGUGUAAGAUCUGUTT against Rnf182 | 0.355 |
| GCUUCACAUGAAGCAACCUTT against Fam149b | -0.102 |
| GGUGGCAUUAAGGAAAUCATT against Olfr147 | -0.0185 |
| GGGAAAACCGAAUAAAGAUTT against Ren2 | -1.51 |
| CCCUAAGACGAAGGAAAUGTT against Pdrg1 | -0.844 |
| CGUUUUUCUCUAACUUACATT against Ldlrad3 | 2.6 (active) |
| GGCAAGAAAGGACCAAUGGTT against Cln8 | 0.206 |
| GGAACAAAGAGUUUAAGGATT against Olfr1415 | 0.379 |
| CCUAAUUGAAAUCAGCAGUTT against Hip1r | 1.14 |
| CGACCAGAUGAACUGGUGUTT against Smg9 | 0.929 |
| CCAUUAACUCUUUGAGUAUTT against Omg | 0.321 |
| GGUGAAGUCACUAAUCUUUTT against Prpf19 | 1.12 |
| CGGAUCUUGUCAAUAACCATT against Angptl1 | 0.295 |
| GGGAAUCAUUAAAUAGGAUTT against Arhgap26 | -0.163 |
| GGGUUUCUUGAUUCUGACCTT against Ccl5 | -2.33 (active) |
| CCAAAAGGUUCGAGUUUCATT against Padi4 | 1.57 |
| GGCGUAUACCGGGAAUCCUTT against Ndrg1 | -0.505 |
| GCUUUAGAUACGUGAUUAGTT against Desi2 | -0.125 |

| Sequence | z-score |
| --- | --- |
| GGCAUUGGUGUUUCAUUAATT against Gpm6a | 1.2 |
| GGAUUUCAGAAAGUGGCCUTT against Acad8 | -1.22 |
| GGACACUAUGACGGAAGUATT against Apoe | -1.13 |
| CCGUCUUCACCUGAUACAGTT against Ube2d2b | 0.501 |
| GGUGCUUCUCUAAGAUAAUTT against Ddias | 0.776 |
| GGUACAGUGUCAUCAUGAATT against Olfr460 | -0.456 |
| CGACGAACCUGAGUAUAUUTT against Canx | -0.0578 |
| GGAACACACAAUUUUAUCATT against 4933436I01Rik | -2.98 (active) |
| GGAAGCAGAAUUGUAAAGATT against Hrk | -1.09 |
| GGCUAAAGAGUCCUCGGUGTT against Serpina5 | 0.594 |
| GCUUGACGCGAACUUACCATT against Endog | 2.35 (active) |
| GGCCUCAAGAAUGUAACAGTT against Psmf1 | -1.07 |
| GCCGUUUUAAGAUACCGAUTT against Pde1c | 0.642 |
| GGGUAUUCAUGAUGUCUUUTT against Kctd6 | 1.39 |
| GGAGAAGAACGAGAAACGUTT against Nyap2 | 0.904 |
| GCACCAAAAUACACGAAAGTT against Ptpdc1 | -1.11 |
| UCUGACAUUGACUCUAGCCTT against Fbxw16 | -2.5 (active) |
| GCACAAAUCUGGUAAGUCATT against Gtf2h1 | 0.474 |
| GGAUGAUUGAGAUAGCGAATT against Polr1e | 0.608 |
| GGAGCGAAGUGAUGAAUAATT against Prph2 | 0.0677 |
| GGUAGUGGAGCUGAAUGUUTT against Kctd8 | 0.113 |
| GCAGAAGUCGAGCUAUGUUTT against Zfp365 | -1.21 |

| Sequence | z-score |
| --- | --- |
| GGUGUGAGAUCGAAUCAGATT against Arhgef18 | 0.503 |
| GCUGUAAGGAGGAACUUCUTT against Btg1 | -1.03 |
| GGAGAAGAUGAUUAAGACCTT against Anp32b | 0.51 |
| CCAAUGAUAGACUUUAUACTT against Adgrv1 | -0.252 |
| GGUGAAGAGGAAGAUCCUGTT against Ctdnep1 | 0.421 |
| GCACAAUGGUGUUAAGUCATT against Ado | 2.3 (active) |
| GGACUUUAAAUGCAAUAUCTT against Trps1 | -0.567 |
| GGAAAAAGCACCAUUGUGATT against Gnao1 | -0.819 |
| CCAAACUUUUGUGGAACAGTT against Galnt9 | 0.0294 |
| GGACAAAACCAUCUCCUUCTT against Olfr17 | 0.324 |
| GGAAAUGCCAUAGUCCUAUTT against Mrgprb5 | -2.54 (active) |
| CCCAUCAAAAGAAUCCACATT against Snrnp70 | -2.51 (active) |
| GGACAAGAGAACAACUAGUTT against Mrtfb | 0.0162 |
| GGAUAUCGUUGUUUCUGAGTT against Lmbr1 | -1 |
| GGUCUCAGCAAUCUGUUCCTT against 1700029I15Rik | -2.15 (active) |
| GGUGCAGCACUUCAAAGUGTT against Grap | 2.41 (active) |
| GGGCAUUAAGACAAAGAGUTT against Fam3c | 0.769 |
| GCAACCGCGUCACAUUGAATT against Bicc1 | 0.655 |
| GCUUUACGAUACUCCAUAUTT against Shd | -0.506 |
| GCAUGUGCUAUAAUGAUCATT against Gm5444 | 0.256 |
| GGACAGCAAGACAGAAAACTT against Csf2rb2 | -0.26 |
| CCAUUGUACAGAAAAACACTT against Abhd18 | 0.41 |

| Sequence | z-score |
| --- | --- |
| GCUUAAGGAUCCAUAAUGUTT against Musk | 0.981 |
| GGACCUAUACAAGGGAGGUTT against Il1f10 | 1.17 |
| GGUACUUUCGGACUCAGUUTT against Ipp | -0.0605 |
| GCCACUGUCACUUUUGUACTT against Arl11 | -1.08 |
| GGAUUGCCCUGUGGACAAGTT against Nr4a1 | 0.963 |
| GCGAGAAAUUACCACCUUCTT against Klhl8 | -0.516 |
| GGAUCUUCAAUUCGUUGGUTT against Cachd1 | 2.75 (active) |
| GGUGACCACUUCAUGUCACTT against Tmem138 | -1.28 |
| GGAAAUUCACAAACAUGGATT against Gins3 | -1.76 |
| GGUUCGAGUUUCAUACUAUTT against Padi4 | 2.56 (active) |
| GCUAGAGUAUGAGAACUUCTT against Cdc14b | 0.233 |
| GCCAGCGACCUUUAGUACATT against Cmtm1 | 2.08 (active) |
| GCCGACUGGUUAAAUACAUTT against Nme3 | 5.79 (active) |
| GGCUCAUGAGAAGACACACTT against Zbtb17 | 0.204 |
| GGAGCUGAAGCAAAGACAGTT against Svbp | -0.599 |
| GGAAACACUUGAACAAAGATT against Tph2 | 0.518 |
| GUCUACAUCAACAUGCCUGTT against Hcst | 0.729 |
| GGCAACCAUAGACGAUGAATT against Rerg | -2.38 (active) |
| GGGCAAGAACAACUCACUUTT against 4933404G15Rik | -2.93 (active) |
| GCGGUGAUGAGAGAAACCATT against Zfp617 | 0.872 |
| GAUCUUUCGACACAUCACCTT against Cyp4a12a | -2.02 (active) |
| GGAGCUUCAAGGUCUGUCGTT against Tmc6 | -2.65 (active) |

| Sequence | z-score |
| --- | --- |
| GGUGCAGAGAAGUGUAACATT against Slc25a21 | -1.6 |
| GGACCUGUUUUGGAAAUAUTT against Jchain | -0.613 |
| GGGUAUGGUUUCAUCACUUTT against Boll | -2.71 (active) |
| GCAGGAAGCCCAGUAAAGUTT against Figla | 0.44 |
| CCCUAGGUCAUAGCUUGACTT against Crtc1 | 1.58 |
| GGAGGAAGACACUCCCUCUTT against Atf4 | -0.778 |
| CCAGCAGCCUUCUAACUAUTT against Hnrnpa2b1 | 2.14 (active) |
| GCUCAGAUUUGCUUUAUGATT against Ube2r2 | 0.367 |
| GGCAAUAACAUUGCCUCGGTT against Igf1r | 0.632 |
| GGAGAAAAUCAACAAGAUCTT against Ppp2r2c | -0.437 |
| GGUCACAUCGUCCUUACAGTT against Rps6ka4 | -2.05 (active) |
| GGUCAAUGAACCAUCCCACTT against Padi6 | -0.983 |
| GCUCAAAGGACCUCUGAGCTT against Slc29a2 | -1.28 |
| GGUUAUAUAAGCAUCAAGGTT against Adamts18 | -0.621 |
| GGAGGCAGUGUUUUGUCAATT against Fgd4 | -0.912 |
| GGAUGUCUUUUUAAGGUUUTT against Eid1 | 0.987 |
| GGUGGGAUGAUCAUAAGUUTT against Ppnr | -0.0428 |
| GGAGGACUGGGAAGAUCAUTT against Aqp5 | 0.152 |
| GGCCUUGUAUAAAACACAUTT against Pah | 0.293 |
| CGUCUCAACAGAGUUGGAGTT against Prmt2 | 1.94 |
